Laboratory results from PubChem BioAssay.
Activity calls are given as the source filed them.

How the values were obtained:
[1] = compound effects on lung adenocarcinoma cell viability – A549, calcein-AM fluorescence, 48 h, basal, profiling panel (AID 1162); conditions: higher = more signal
[2] = compound effects on differentiated 3T3-L1 adipocyte viability – cell-based, 3T3-L1 adipocytes, calcein-AM fluorescence, 48 h, basal, profiling panel (AID 1163); conditions: 3T3-L1 adipocytes viability, higher = more signal
[3] = compound effects on hepatocellular carcinoma cell viability – HepG2, calcein-AM fluorescence, 48 h, basal, profiling panel (AID 1164); conditions: higher = more signal
[4] = compound effects on multiple myeloma cell viability – MM1S, calcein-AM fluorescence, 48 h, basal, profiling panel (AID 1165); conditions: higher = more signal
[5] = calcein-AM signal in unstimulated myeloma cells – cell-based, calcein-AM fluorescence, 48 h, PK04 Diversity Set, profiling panel (AID 1166); conditions: RPMI8226 myeloma viability, higher = more signal;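 also: cells grown under basal conditions without added stimulus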
[6] = JC-1 mitochondrial signal, unstimulated HepG2 cells – cell-based, JC-1 fluorescence, 24 h, 100 nL compound, profiling panel (AID 1167); conditions: HepG2 mitochondrial potential, higher = more signal
[7] = JC-1 mitochondrial signal, unstimulated adipocytes – cell-based, JC-1 fluorescence, 3T3-L1 adipocytes, 24 h, 100 nL compound, profiling panel (AID 1168); conditions: JC-1 mitochondrial fluorescence, higher = more signal, called active from +8 up or from −8 down
[8] = JC-1 mitochondrial signal, unstimulated myeloma cells – cell-based, JC-1 fluorescence, RPMI8226, 24 h, 100 nL compound, profiling panel (AID 1169); conditions: JC-1 mitochondrial potential fluorescence, higher = more signal
[9] = JC-1 mitochondrial signal, unstimulated MM1S myeloma – cell-based, JC-1 fluorescence, 24 h, 100 nL compound, profiling panel (AID 1170); conditions: MM1S mitochondrial potential, higher = more signal
[10] = resazurin metabolic signal in A549 cells – cell-based, resazurin fluorescence, 24 h, PK04 Diversity Set, profiling panel (AID 1171); conditions: A549 viability, higher = more signal, called active from +8 up or from −8 down
Also: test concentration not given here.

Structure (SMILES) | z-score [1] | z-score [2] | z-score [3] | z-score [4] | z-score [5] | z-score [6] | z-score [7] | z-score [8] | z-score [9] | z-score [10]
OCCCC1=CC(C2CC2)N(Cc2cccc(OC(F)(F)F)c2)CC1 (stereo not given) | -0.346 | 0.643 | 0.43 | -0.522 | 0.0997 | 0.64 | 0.319 (inactive) | 0.48 | 0.572 | 1.83 (inactive)
COC(=O)C(CC#Cc1ccc2c(c1)[C@]1(C(=O)N2)[C@H](c2ccccc2OCCO)N2[C@H](c3ccccc3)[C@H](c3ccccc3)OC(=O)[C@H]2[C@@H]1C(N)=O)C(=O)OC | -0.387 | 0.395 | -4.39 | -3.38 | -4.56 | -2.46 | 3.28 (inactive) | -1.18 | -2.09 | -1.01 (inactive)
[N-]=[N+]=Nc1ccccc1C[C@]1(C(=O)NCC(O)CO)N=C(c2ccc(OCCCO)cc2)O[C@H]1c1ccccc1 (stereo not given in full) | -0.432 | -0.281 | -0.259 | -1.04 | -0.984 | -0.571 | -0.332 (inactive) | -0.514 | -0.283 | 0.381 (inactive)
CC(C)NC(=O)[C@@H]1c2ccccc2C(=O)N(C(C)C)[C@H]1c1ccc(CO)cc1 | 0.772 | 0.0383 | 1.8 | 0.333 | 0.947 | 1.59 | -0.423 (inactive) | -0.104 | -0.952 | 0.842 (inactive)
COc1cc2c(cc1O)C=[N+](Cc1cc3c(cc1Br)OCO3)CC2 | -0.103 | 0.626 | -0.958 | 0.343 | -0.109 | -0.375 | -0.935 (inactive) | 0.108 | -0.374 | -0.698 (inactive)
CCCNC(=O)[C@@H]1c2ccccc2C(=O)N(Cc2ccccc2OC)[C@H]1c1ccc(CO)cc1 | 2.28 | -0.272 | 1.52 | 0.513 | 0.349 | 1.67 | 0.776 (inactive) | 0.182 | -0.565 | -0.0906 (inactive)
CCOC(=O)C[C@H]1[C@H](OC(=O)c2ccc(C(=O)c3ccccc3)cc2)[C@@H](NC(=O)c2ccccc2)c2cc(OCCCO)ccc2N1C(=O)c1ccccc1 | 0.223 | 1.05 | 0.496 | 0.358 | 0.17 | 0.601 | 0.00705 (inactive) | 0.892 | 0.0929 | 0.254 (inactive)
O=C(CS)NCCCCCNC(=O)[C@H]1C[C@H]2C(=O)NCC(=O)N2[C@H]1c1cccc(OCCO)c1 | 0.54 | 0.0451 | -0.203 | 0.304 | 0.111 | -0.342 | -0.0834 (inactive) | 0.127 | 0.112 | 0.768 (inactive)
CN1C(=O)C2C=CC(C(O)c3c(F)cccc3Cl)N(NC(=O)OC(C)(C)C)C2C1=O (stereo not given) | -0.646 | -0.204 | -0.482 | -0.208 | -1.64 | -1.25 | -0.555 (inactive) | -0.715 | 0.925 | 0.143 (inactive)
CO[C@H]1O[C@H](CO)[C@@H](OC(=O)Nc2ccc(Br)cc2)[C@@H]2OC(=O)[C@H](Cc3cccc(Br)c3)C/C=C/C[C@@H](Cc3cccc(Br)c3)C(=O)O[C@@H]12 | 0.193 | 0.461 | 0.31 | -1.37 | -0.228 | -0.741 | 1.78 (inactive) | -0.209 | -0.456 | -2.1 (inactive)
CC(=O)NCCCC[C@@H]1NC(=O)[C@H]2C[C@@H](C(=O)NCCCCCNC(=O)CS)[C@@H](c3ccc(O)cc3)N2C1=O | 0.489 | 0.102 | 0.0041 | -1.41 | 0.102 | 0.231 | -0.729 (inactive) | 0.698 | 0.612 | -0.187 (inactive)
CC(C)[Si](C#CCCCC#N)(Oc1ccccc1Br)C(C)C | 0.551 | -0.924 | 0.235 | -0.887 | -0.181 | -0.247 | -0.183 (inactive) | -0.756 | 0.2 | -0.0106 (inactive)
O=C1OCCC=C[C@H]2OC34C=CCN(c5ccc(Cl)cc5)C(=O)[C@H]3N(CCCO)C(=O)[C@@H]4C12 (stereo not given in full) | 0.0676 | 1.95 | -0.517 | 0.435 | -1.16 | -0.00501 | 0.272 (inactive) | -0.21 | 0.162 | -0.797 (inactive)
C[N+](C)(C)CCCC[C@@H]1NC(=O)[C@H]2C[C@@H](C(=O)NCCCCCCNC(=O)CS)[C@@H](c3ccc(O)cc3)N2C1=O | -0.293 | -0.267 | -0.838 | -0.414 | 0.498 | -1.66 | -0.564 (inactive) | 0.164 | -0.0762 | -0.657 (inactive)
C=C(CCCC)/C(=C/C[C@@H](OC(C)=O)c1cccc(OCCO)c1)c1cnc2ccccc2c1 | 0.238 | 1.3 | -0.0152 | -1.47 | -2.31 | 2.23 | -2 (inactive) | -0.423 | -0.714 | 0.329 (inactive)
C=C(CCCC)/C(=C/C[C@H](OC(=O)c1ccncc1)c1ccc(OCCO)cc1)c1cc(C(=O)OC)ccc1OC | -0.154 | 1.55 | -0.754 | -1.47 | -2.56 | 1.22 | 0.0667 (inactive) | -0.281 | -0.93 | 0.54 (inactive)
CS(=O)(=O)CCOC(=O)C1=CC(CCCO)=CC(c2ccc(CN3CCCC3)cc2)N(Cc2cccc(OC(F)(F)F)c2)C=C1C(=O)OCCS(C)(=O)=O (stereo not given) | 0.75 | 0.309 | 1.81 | -1.46 | -0.697 | 3.78 | -0.168 (inactive) | -0.661 | -0.935 | 0.516 (inactive)
C=CCNC(=O)[C@H]1[C@@H]2C(=O)O[C@@H](c3ccccc3)[C@@H](c3ccccc3)N2[C@@H](c2ccc(O)cc2)[C@]12C(=O)Nc1ccc(C#CCCO)cc12 | 0.838 | -0.655 | 0.122 | 0.994 | 0.168 | -0.757 | 0.651 (inactive) | -0.873 | -0.723 | 0.437 (inactive)
C=CCC(OC(C)=O)[C@@H]1[C@@H](N(Cc2cc3ccccc3o2)C(=O)Cc2ccc(OC)cc2)c2cc(OCCCO)ccc2N1C(=O)c1ccc2ccccc2c1 (stereo not given in full) | 0.0348 | 0.25 | 0.663 | 0.817 | -0.668 | 1.4 | -0.38 (inactive) | -0.0277 | 1.11 | -1.34 (inactive)
C[N+](C)(C)CCCC[C@@H]1NC(=O)[C@@H]2C[C@H](C(=O)NCCCCCN)[C@H](c3ccc(O)cc3)N2C1=O | 1.01 | 0.641 | 0.383 | 0.312 | 0.828 | 1.79 | -0.13 (inactive) | 0.243 | 0.41 | -0.0115 (inactive)
COCCOC(=O)N1C(=O)[C@@]2(c3cc(C#CC4(O)CCCCCC4)ccc31)[C@H](c1ccccc1OCCO)N1[C@H](c3ccccc3)[C@H](c3ccccc3)OC(=O)[C@H]1[C@@H]2C(=O)N1CCc2cc(OC)c(OC)cc2C1 | -0.329 | 0.346 | -0.011 | -0.889 | -1.76 | -0.0229 | 0.0348 (inactive) | -0.686 | -1.14 | 0.512 (inactive)
COC(=O)[C@@]1(Cc2ccc(OC)cc2)[C@H]2c3cc(C(=O)N(C)C)n(Cc4ccc(C(F)(F)F)nc4)c3C[C@H]2CN1C(=O)c1ccccc1 | 0.212 | -0.624 | 0.106 | -0.589 | -0.782 | 0.117 | -0.29 (inactive) | 0.0192 | -1.03 | 0.248 (inactive)
